One assay has as its system NIH3T3. Description: qHTS assay to identify novel small-molecules to repurpose for Merkel cell carcinoma treatment (AID 1296009). Further: nearly all actives have a fitted effect of over 60% in size. The following applies: MCC and control cell lines, CellTiter-Glo viability, 72 h; at 44.8 µM (top of the series) unless noted. A digest of the protocol: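 Dose-response viability screen; 72 hr exposure at 37 degree celsius; CellTiter-Glo added, 10 min room temperature, luminescence read; RLUs scaled between no-cell and DMSO wells.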

In the next assay the test system is C33A. Description: Primary qHTS to identify gynecologic anti-cancer compounds using libraries of approved drugs and bioactive compounds (AID 1345084). Further: nearly all actives have a fitted effect of over 55% in size. Further: potency means the concentration at half of the fitted maximal effect. On activity change, negative = cytotoxicity: on the % scale 0 is the no-effect control and ±100 the full control effect. The following applies: Gynecologic cancer cell panel viability, ATPlite luminescence, 48 h; series mostly up to 57.5 µM. A digest of the protocol:
(§1)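 Measured: luminescence after ATPlite addition (15 min, RT). Exposure: 48 h, 37 C, 5% CO2.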
(qHTS replaces the single test concentration by a dilution series.)

A further assay has as its system CAOV3. The description is as above. The following applies: Gynecologic cancer cell panel viability, ATPlite luminescence, 48 h; series mostly up to 57.5 µM. A digest of the protocol:
as §1
A general note: Cellular ATP, detected with luciferase, serves as a proxy for viable cell number.

The next assay has as its system CASKI. The description is as above. The following applies: Gynecologic cancer cell panel viability, ATPlite luminescence, 48 h; series mostly up to 57.5 µM. A digest of the protocol: as §1
For a further assay, the system named is Es-2. The assay is described as above. The following applies: Gynecologic cancer cell panel viability, ATPlite luminescence, 48 h; series mostly up to 57.5 µM. An outline of the steps: as §1
The test system of a further assay is HeLa. The assay is described as above. The following applies: Gynecologic cancer cell panel viability, ATPlite luminescence, 48 h; series mostly up to 57.5 µM. An outline of the steps:
as §1

For the next assay, the system named is Hek293T. The description is as above. Conditions: Gynecologic cancer cell panel viability, ATPlite luminescence, 48 h, control line for the selectivity index; series mostly up to 57.5 µM. A digest of the protocol: as §1
A further assay relates to JEG-3. Described as above. Conditions: Gynecologic cancer cell panel viability, ATPlite luminescence, 48 h; series mostly up to 57.5 µM. A digest of the protocol: as §1
The subject of another assay is OV90. Described as above. Conditions: Gynecologic cancer cell panel viability, ATPlite luminescence, 48 h; series mostly up to 57.5 µM. A digest of the protocol: as §1
A further assay deals with PA-1. The description is as above. The following applies: Gynecologic cancer cell panel viability, ATPlite luminescence, 48 h; series mostly up to 57.5 µM. A digest of the protocol: as §1
In another assay the test system is SKOV3. The assay is described as above. The following applies: Gynecologic cancer cell panel viability, ATPlite luminescence, 48 h; series mostly up to 57.5 µM. An outline of the steps:
as §1

The test system of a further assay is Tov-21-G. The description is as above. Conditions: Gynecologic cancer cell panel viability, ATPlite luminescence, 48 h; series mostly up to 57.5 µM. An outline of the steps: as §1
The next assay concerns Tov112D. The assay is described as above. The following applies: Gynecologic cancer cell panel viability, ATPlite luminescence, 48 h; series mostly up to 57.5 µM. A digest of the protocol: as §1

Records with an inconclusive call do not appear. A number with no mark means an inactive call. Activity calls are given as the source filed them. The call rests on the fitted dose curve; in most records, active means well fitted curve in the direction sought with a large enough effect; inconclusive means small, poorly fitted or top-dose-only effect, or another doubt; inactive means no such curve, though single readings can be large; an effect the other way counts as inactive or inconclusive.

With `CC1CC(O)C2(OC1=O)OC1C(O)C3C4CCC5CC(OC6OC(CO)C(O)C(O)C6OC6OC(C)C(O)C(O)C6O)CCC5(C)C4CCC3(C)C1C2C` (centres undefined), the outcome with NIH3T3 is “inactive [at 17.4 µM]”. Also, the Potency result with C33A, in the assay on CAOV3, in the assay on CASKI, with Es-2, in the assay on HeLa and in the assay on Hek293T was “inactive” each time. The Potency result in the assay with JEG-3, with OV90, in the assay with PA-1, in the assay on SKOV3, with Tov-21-G and in the assay with Tov112D was “inactive” throughout.

`C=C(C(=O)O)C1CCC2(C)CCCC(C)(O)C2C1` (centres undefined): the result in the assay with NIH3T3 was inactive. For the same compound, the Potency result in the assay on C33A, in the assay with CAOV3, in the assay with CASKI, with Es-2, in the assay on HeLa and in the assay on Hek293T was “inactive” in each case. Besides, the Potency result with JEG-3, in the assay on OV90, in the assay with PA-1, in the assay on SKOV3, in the assay on Tov-21-G and in the assay on Tov112D was “inactive” throughout.

For the compound `C[C@]12C[C@@H](O)[C@@H]3C[C@@]1(O[C@@H]1O[C@H](CO)[C@@H](O)[C@H](O)[C@H]1O)[C@]3(COC(=O)c1ccccc1)C(=O)O2`, the outcome in the assay with NIH3T3 is “inactive [at 17.4 µM]”. Besides, the Potency result in the assay on C33A, in the assay on CASKI, in the assay with Es-2, with HeLa, with Hek293T and with JEG-3 was “inactive” in each case. For the same compound, the Potency entry in the assay with OV90, in the assay on PA-1, in the assay with SKOV3, in the assay on Tov-21-G and in the assay with Tov112D was “inactive” throughout.

For `C[C@@H]1O[C@@H](O[C@H]2[C@H](OC(=O)[C@]34CCC(C)(C)C[C@H]3C3=CCC5[C@@]6(C)C[C@H](O)[C@H](O[C@@H]7O[C@H](CO)[C@@H](O)[C@H](O)[C@H]7O)[C@@](C)(CO)C6[C@H](O)C[C@@]5(C)[C@]3(C)CC4)OC[C@H](O)[C@@H]2O)[C@H](O)[C@H](O)[C@H]1O[C@@H]1OC[C@@H](O)[C@H](O[C@@H]2OC[C@](O)(CO)[C@H]2O)[C@H]1O` (some centres undefined), the outcome in the assay with NIH3T3 was “inactive [at 9.27 µM]”. Besides, the activity change, negative = cytotoxicity in the assay with C33A was 7.14% [at 6.55 µM]; in the assay with CAOV3 it was 10.8% [at 6.55 µM]; in the assay on CASKI, 15.5% [at 6.55 µM]; with Es-2, 6.38% [at 6.55 µM]; in the assay with HeLa, 4.34% [at 6.55 µM]; in the assay on Hek293T it was 3.42% [at 6.55 µM]. Also, the activity change, negative = cytotoxicity with JEG-3 was 3.02% [at 6.55 µM]; with OV90, 1.6% [at 6.55 µM]; in the assay on SKOV3 it was 1.77% [at 6.55 µM]; in the assay with Tov-21-G it was -2.34% [at 6.55 µM]; with Tov112D, 7.29% [at 6.55 µM].

Regarding `NC1(C(=O)NC(CCO)c2ccc(Cl)cc2)CCN(c2ncnc3[nH]ccc23)CC1` (centres undefined), the call in the assay with NIH3T3 was inactive. Also, the Potency with C33A is 2.24 µM (active); in the assay with Tov-21-G it was 1.26 µM (active). In addition, the Potency entry in the assay on CAOV3, in the assay on CASKI, in the assay with Es-2, in the assay on HeLa, with JEG-3 and with PA-1 was “inactive” each time. The Potency result in the assay on Tov112D is “inactive”.

On to `COC(=O)CC1CC(c2ccc(O)cc2)=NO1` (centres undefined), for which the Potency result with C33A, in the assay on CAOV3, in the assay with CASKI, with Es-2, with HeLa and in the assay on Hek293T was “inactive” in each case. The Potency entry in the assay with JEG-3, in the assay on OV90, in the assay with PA-1, in the assay with SKOV3, in the assay with Tov-21-G and in the assay with Tov112D was “inactive” in each case.

Regarding `CNC(C)C(=O)NC(C(=O)N1CCCC1c1nc(C(=O)c2ccc(F)cc2)cs1)C1CCCCC1` (centres undefined), the compound was called inactive in the assay with NIH3T3. In addition, the Potency entry in the assay on C33A, in the assay with CASKI, with Es-2, in the assay on HeLa, with Hek293T and in the assay with JEG-3 was “inactive” in each case. For the same compound, the Potency entry with OV90, with PA-1 and with Tov112D was “inactive” each time.

On to `C/C(=C\CCC(C)CCO)C(=O)OC1(C)CCC2C(C(=O)O)=COC(OC3OC(CO)C(O)C(O)C3O)C21` (centres undefined), for which, in the assay on NIH3T3, the outcome is “inactive; activator [at 17.4 µM]”. The Potency entry with C33A, with CAOV3, in the assay with CASKI, with Es-2, in the assay on HeLa and in the assay with Hek293T was “inactive” in each case. Further, the Potency result with JEG-3, in the assay on OV90, with Tov-21-G and with Tov112D was “inactive” in each case.

As to `COC(=O)C1=CO[C@@H](O[C@@H]2O[C@H](CO)[C@@H](O)[C@H](O)[C@H]2O)[C@@H]2C(COC(C)=O)=C[C@H](O)[C@H]12`, in the assay on NIH3T3, the outcome is “inactive [at 17.4 µM]”. Further, the Potency entry in the assay with C33A, in the assay with CAOV3, in the assay on CASKI, in the assay with Es-2, in the assay with HeLa and with Hek293T was “inactive” in each case. The Potency entry with JEG-3, in the assay with PA-1, in the assay on Tov-21-G and with Tov112D was “inactive” each time.

For the compound `CN(C)CC1CCOC1(c1ccccc1)c1ccccc1` (centres undefined), in the assay on NIH3T3, the outcome is “inactive [at 17.4 µM]”. In addition, the Potency result with C33A, in the assay with CAOV3, in the assay on CASKI, in the assay on Es-2, in the assay on HeLa and in the assay on Hek293T was “inactive” each time. Also, the Potency result in the assay with JEG-3, in the assay with OV90, in the assay on PA-1, in the assay with Tov-21-G and in the assay on Tov112D was “inactive” each time.

Take `C=CC(C)(C)c1[nH]c2cc3c(cc2c1CC1NC(=O)C2CCCN2C1=O)C=CC(C)(C)O3` (centres undefined): the outcome with NIH3T3 was “inactive [at 17.4 µM]”. The Potency result with C33A, with CASKI, with Es-2, with HeLa, in the assay with Hek293T and in the assay with JEG-3 was “inactive” throughout. Further, the Potency result in the assay on OV90, in the assay on PA-1, in the assay on SKOV3, in the assay with Tov-21-G and in the assay with Tov112D was “inactive” each time.

In the case of `COc1cc(C2Oc3c(OC)cc(CCCO)cc3C2CO)ccc1O[C@H]1O[C@H](C)[C@@H](O)[C@H](O)[C@@H]1O` (some centres undefined), the Potency entry in the assay on C33A, in the assay on CAOV3, in the assay on CASKI, in the assay on Es-2, in the assay on HeLa and in the assay with Hek293T was “inactive” in each case. Moreover, the Potency result with JEG-3, with OV90, in the assay on PA-1, with SKOV3, in the assay with Tov-21-G and in the assay on Tov112D was “inactive” throughout.

On to `C=CC/C=C\C/C=C\CCCCCCCc1cccc(O)c1C(=O)O`, for which the Potency result in the assay on C33A, with CAOV3, in the assay on CASKI, in the assay with Es-2, with HeLa and in the assay on Hek293T was “inactive” in each case. Also, the Potency entry in the assay on JEG-3, with OV90, in the assay on PA-1, in the assay on SKOV3, in the assay with Tov-21-G and with Tov112D was “inactive” in each case.

Take `O=C(O)c1ccccc1NC(=O)N1CCC(c2ccccc2C(F)(F)F)CC1`: in the assay with NIH3T3, the outcome was inactive. Also, the Potency entry in the assay on C33A, in the assay on CAOV3, in the assay with CASKI, in the assay with Es-2, in the assay with HeLa and with Hek293T was “inactive” in each case. Moreover, the Potency entry with JEG-3, with OV90, in the assay with PA-1, in the assay with Tov-21-G and in the assay with Tov112D was “inactive” throughout.

The values above are taken from PubChem BioAssay (NCATS).
